Active and inactive are the calls of the source. How the source made its calls: active means hit-call score of the fitted dose curve at least 0.9, where 1 is the maximum; inactive means score below 0.9.
Columns and labels:
[1] = APR_HepG2_NuclearSize_72hr: Apredica 72-hour HepG2 Assay for Nuclear Size (AID 2282925); conditions: high-content imaging, actives raise or lower the signal
How it was run: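 HepG2 cells were exposed to compounds at ten concentrations from 0.39 to 200 uM (duplicate, 0.5% DMSO final) for 72 hr. After fixation in 3.7% formaldehyde, nuclei were stained with Hoechst 33342 (2 ug/mL) and imaged at 20x.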

[2] = ATG_CRE_CIS: Attagene CIS-FACTORIAL HepG2 Assay for human cAMP Responsive Element (CRE) binding protein 3 (AID 2282926); conditions: HepG2 CRE cis-reporter, Attagene multiplexed mRNA; actives raise or lower the signal
How it was run: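 HepG2 cells transiently transfected with cis-element-driven multiple reporter transcription units; CRE reporter mRNA measured 24 h after dosing by RT-PCR, 6-FAM labelling, HpaI digestion and capillary electrophoresis. Bidirectional fit versus DMSO baseline.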

[3] = target: CCAAT/enhancer-binding protein beta (Homo sapiens) (UniProt P17676); assay: ATG_C_EBP_CIS: Attagene CIS-FACTORIAL HepG2 Assay for human CCAAT/Enhancer Binding Protein (C/EBP) beta (AID 2282927); conditions: HepG2 Attagene cis-factorial transcription factor reporter; actives raise or lower the signal
Sequence of CCAAT/enhancer-binding protein beta (Homo sapiens) (P17676 whole entry, looked up): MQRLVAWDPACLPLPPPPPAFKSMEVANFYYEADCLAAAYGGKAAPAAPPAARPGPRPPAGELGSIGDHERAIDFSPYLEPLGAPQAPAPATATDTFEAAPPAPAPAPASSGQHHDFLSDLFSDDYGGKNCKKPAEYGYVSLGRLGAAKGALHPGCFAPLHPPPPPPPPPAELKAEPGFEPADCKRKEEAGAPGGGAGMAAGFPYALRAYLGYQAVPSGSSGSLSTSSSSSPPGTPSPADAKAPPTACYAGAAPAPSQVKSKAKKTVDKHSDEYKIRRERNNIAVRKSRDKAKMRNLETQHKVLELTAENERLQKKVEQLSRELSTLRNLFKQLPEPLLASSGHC
How it was run: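 Following a 24 h incubation with test chemical, transfected HepG2 cells yielded RNA whose reporter transcripts were quantified by RT-PCR and fluorescent capillary electrophoresis, with DMSO serving as baseline for bidirectional fitting.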

[4] = ATG_CMV_CIS: Attagene CIS-FACTORIAL HepG2 Assay for human CMV (Internal Marker) (AID 2282928); conditions: HepG2 CMV promoter reporter, transcription factor profiling; actives raise or lower the signal;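 further: endpoint acts as a background internal control marker rather than a target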
How it was run: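 After transient transfection of HepG2 with reporter transcription units driven by cis-regulatory promoters, cells receive test chemical for 24 h. Labeled reporter amplicons, digested with HpaI, are sized and quantified by capillary electrophoresis against DMSO.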

[5] = ATG_DR4_LXR_CIS: Attagene CIS-FACTORIAL HepG2 Assay for human Liver X Receptor (LXR), DR4 submotif (AID 2282929); conditions: HepG2 Attagene DR4 cis-reporter, mRNA transcription; actives raise or lower the signal
How it was run: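 Transiently transfected HepG2 liver cells; cis-regulated reporters; 24 h dosing. RT-PCR plus CE read-out of reporter mRNA. DMSO baseline, bidirectional curve fitting.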

[6] = target: Aryl hydrocarbon receptor (Homo sapiens) (UniProt P35869); assay: ATG_Ahr_CIS: Attagene CIS-FACTORIAL HepG2 Assay for human Aryl Hydrocarbon Receptor (Ahr) (AID 2282930); conditions: HepG2 AhR cis-factorial reporter transcription; actives raise or lower the signal
Sequence of Aryl hydrocarbon receptor (Homo sapiens) (P35869 whole entry, looked up): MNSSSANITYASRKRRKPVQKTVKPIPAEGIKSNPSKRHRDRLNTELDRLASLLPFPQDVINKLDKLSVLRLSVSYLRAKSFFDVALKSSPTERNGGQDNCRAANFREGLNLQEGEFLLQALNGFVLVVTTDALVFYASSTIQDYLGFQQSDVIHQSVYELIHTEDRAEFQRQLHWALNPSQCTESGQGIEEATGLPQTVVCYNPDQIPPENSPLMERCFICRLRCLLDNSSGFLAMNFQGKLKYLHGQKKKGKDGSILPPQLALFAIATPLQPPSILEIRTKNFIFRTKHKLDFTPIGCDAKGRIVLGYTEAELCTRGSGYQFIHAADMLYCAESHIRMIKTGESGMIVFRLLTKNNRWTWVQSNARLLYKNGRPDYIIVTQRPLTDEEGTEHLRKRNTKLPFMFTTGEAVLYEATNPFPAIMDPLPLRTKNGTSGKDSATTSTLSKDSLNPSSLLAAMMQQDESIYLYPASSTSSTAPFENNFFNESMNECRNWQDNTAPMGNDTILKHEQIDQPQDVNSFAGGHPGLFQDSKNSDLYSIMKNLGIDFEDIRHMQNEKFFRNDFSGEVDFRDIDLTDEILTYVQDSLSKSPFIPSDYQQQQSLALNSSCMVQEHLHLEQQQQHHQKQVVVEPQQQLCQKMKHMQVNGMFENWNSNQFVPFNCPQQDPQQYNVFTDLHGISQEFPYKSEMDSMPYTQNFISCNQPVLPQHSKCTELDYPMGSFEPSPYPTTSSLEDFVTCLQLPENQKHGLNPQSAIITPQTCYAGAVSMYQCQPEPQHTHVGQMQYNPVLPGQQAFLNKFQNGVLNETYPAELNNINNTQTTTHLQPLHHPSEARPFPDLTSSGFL
How it was run: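 Values derive from bidirectional fitting against DMSO negative control. Underlying signal: cis-element reporter mRNA in transiently transfected HepG2, harvested 24 h post-dose and measured by RT-PCR plus capillary electrophoresis.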

[7] = ATG_AP_1_CIS: Attagene CIS-FACTORIAL HepG2 Assay for human Activator Protein 1 (AP-1) (AID 2282931); conditions: HepG2 Attagene cis-factorial AP-1 reporter mRNA; actives raise or lower the signal
How it was run: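 We transfected HepG2 cells transiently with a set of cis-regulated reporter transcription units, dosed them for 24 h, and quantified reporter mRNA via RT-PCR and capillary electrophoresis, scoring gain or loss of signal relative to DMSO.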

[8] = ATG_AP_2_CIS: Attagene CIS-FACTORIAL HepG2 Assay for human Activator Protein 2 (AP-2) (AID 2282932); conditions: HepG2 AP-2 cis-reporter, Attagene transcription factor profiling; actives raise or lower the signal
How it was run: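 Bidirectional curve fitting against DMSO was applied to reporter mRNA signals from HepG2 cells 24 h after dosing. Cis-promoter reporter units, transiently transfected, were read by RT-PCR plus capillary electrophoresis.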

[9] = ATG_BRE_CIS: Attagene CIS-FACTORIAL HepG2 Assay for human Bone Morphogenetic Protein (BMP) Response Element (BRE) (AID 2282933); conditions: HepG2 BMP response element reporter, Attagene transcription factor profiling; actives raise or lower the signal
How it was run: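 Endogenous transcription factor activity read in transiently transfected HepG2 cells after 24 h chemical exposure. Bidirectional curve fitting against DMSO; readout is reporter transcript level by RT-PCR with capillary electrophoresis of labelled products.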

[10] = target: Retinoic acid receptor alpha (Homo sapiens) (UniProt P10276); assay: ATG_DR5_RAR_CIS: Attagene CIS-FACTORIAL HepG2 Assay for human Retinoic Acid Receptor Alpha (RARE), DR5 submotif (AID 2282934); conditions: HepG2 Attagene cis-factorial RARE DR5 reporter, mRNA; actives raise or lower the signal
Sequence of Retinoic acid receptor alpha (Homo sapiens) (P10276 whole entry, looked up): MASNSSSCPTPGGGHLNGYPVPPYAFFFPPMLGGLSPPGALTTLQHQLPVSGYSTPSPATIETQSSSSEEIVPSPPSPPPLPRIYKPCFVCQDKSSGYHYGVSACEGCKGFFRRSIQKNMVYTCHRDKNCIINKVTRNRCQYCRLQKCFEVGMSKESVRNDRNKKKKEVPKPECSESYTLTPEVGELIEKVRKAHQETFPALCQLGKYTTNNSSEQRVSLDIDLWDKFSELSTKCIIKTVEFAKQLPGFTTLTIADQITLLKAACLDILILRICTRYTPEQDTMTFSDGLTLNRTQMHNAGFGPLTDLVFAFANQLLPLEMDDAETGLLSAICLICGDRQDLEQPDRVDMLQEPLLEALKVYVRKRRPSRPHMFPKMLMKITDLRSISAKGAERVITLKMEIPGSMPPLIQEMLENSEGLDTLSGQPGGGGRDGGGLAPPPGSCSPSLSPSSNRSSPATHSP
How it was run: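 Endpoint fitted in both directions relative to DMSO as negative control. It reflects DR5 cis-element reporter mRNA induction in transiently transfected HepG2 cells, measured 24 h after dosing through RT-PCR and fluorescent capillary electrophoresis.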

[11] = target: Transcription factor E2F1 (Homo sapiens) (UniProt Q01094); assay: ATG_E2F_CIS: Attagene CIS-FACTORIAL HepG2 Assay for human E2F Transcription Factor 1 (AID 2282935); conditions: HepG2 Attagene cis-reporter, E2F reporter RNA transcripts; actives raise or lower the signal
Sequence of Transcription factor E2F1 (Homo sapiens) (Q01094 whole entry, looked up): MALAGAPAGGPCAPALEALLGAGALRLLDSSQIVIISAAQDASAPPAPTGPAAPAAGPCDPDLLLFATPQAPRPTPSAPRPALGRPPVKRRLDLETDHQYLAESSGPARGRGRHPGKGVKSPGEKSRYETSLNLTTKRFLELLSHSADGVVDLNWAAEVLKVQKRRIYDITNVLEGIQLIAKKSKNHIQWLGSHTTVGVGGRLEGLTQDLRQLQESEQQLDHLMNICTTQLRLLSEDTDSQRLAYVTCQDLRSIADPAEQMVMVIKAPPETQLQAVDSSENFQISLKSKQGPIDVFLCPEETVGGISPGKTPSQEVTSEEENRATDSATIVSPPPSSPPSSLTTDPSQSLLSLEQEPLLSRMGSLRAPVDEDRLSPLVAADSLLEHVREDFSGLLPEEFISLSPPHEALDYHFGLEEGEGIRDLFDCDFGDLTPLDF
How it was run: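 Multiplexed cis-reporter assay: HepG2, transient transfection, 24 h dosing, mRNA quantitation by labeled RT-PCR and CE.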

[12] = ATG_E_Box_CIS: Attagene CIS-FACTORIAL HepG2 Assay for human Enhancer Box (E-box) (AID 2282936); conditions: HepG2 E-box cis-reporter transcription, actives raise or lower the signal
How it was run: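 Multiplexed CIS reporter system in transiently transfected HepG2 cells measures native transcription factor activity. Reporter RNA after 24 h exposure is profiled by RT-PCR-capillary electrophoresis.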

[13] = ATG_M_61_CIS: Attagene CIS-FACTORIAL HepG2 Assay for M61 Transcription Factor (Internal Marker) (AID 2282937); conditions: HepG2 Attagene CIS-FACTORIAL M61 internal marker reporter; actives raise or lower the signal
How it was run: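 Multiplexed reporter mRNA assay, HepG2 human hepatoma cells, 24 h treatment. Signal: FAM-labelled, HpaI-digested RT-PCR fragments by CE. Fit: bidirectional, baseline DMSO.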

[14] = ATG_EGR_CIS: Attagene CIS-FACTORIAL HepG2 Assay for human Early Growth Response 1 (EGR1) (AID 2282938); conditions: HepG2 Attagene CIS-FACTORIAL EGR reporter mRNA; actives raise or lower the signal
How it was run: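 Multiplexed cis-reporter system in human hepatoma HepG2 cells, transiently transfected. Cells are dosed for 24 h; reporter transcripts are amplified, fluorescently tagged and sized by capillary electrophoresis, with DMSO as negative control.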

[15] = ATG_M_19_CIS: Attagene CIS-FACTORIAL HepG2 Assay for M19 Transcription Factor (Internal Marker) (AID 2282939); conditions: HepG2 Attagene CIS-FACTORIAL M19 internal marker reporter; actives raise or lower the signal
How it was run: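 Internal marker readout, fitted in both directions against DMSO, from HepG2 cells carrying transfected cis-element reporter constructs; RT-PCR and capillary electrophoresis of reporter mRNA after 24 h exposure.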

[16] = ATG_ERE_CIS: Attagene CIS-FACTORIAL HepG2 Assay for Estrogen Response Element (ERE) (AID 2282940); conditions: HepG2 ERE cis-reporter, Attagene RNA transcript; actives raise or lower the signal
How it was run: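 After 24 h compound treatment, RNA from transfected HepG2 cells was reverse-transcribed, reporter cDNA PCR-amplified, FAM-labelled, HpaI-cut and resolved by capillary electrophoresis. ERE-driven cis reporter transcripts reflect endogenous factors; gain or loss scored against DMSO.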

[17] = ATG_Ets_CIS: Attagene CIS-FACTORIAL HepG2 Assay for human Erythroblast Transformation Specific (ETS) (AID 2282941); conditions: HepG2 ETS cis-reporter transcription, actives raise or lower the signal
How it was run: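 Human HepG2 hepatoma cells were transiently transfected with promoter-driven reporter constructs and treated for 24 hours. Reporter transcripts were quantified by RT-PCR with fluorescent primer extension; bidirectional curve fitting used DMSO as reference.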

[18] = target: Hepatocyte nuclear factor 3-beta (Homo sapiens) (UniProt Q9Y261); assay: ATG_FoxA2_CIS: Attagene CIS-FACTORIAL HepG2 Assay for human Forkhead box A2 (FOXA2) (AID 2282942); conditions: HepG2 cis-reporter transcription factor activity, 24 h; actives raise or lower the signal
Sequence of Hepatocyte nuclear factor 3-beta (Homo sapiens) (Q9Y261 whole entry, looked up): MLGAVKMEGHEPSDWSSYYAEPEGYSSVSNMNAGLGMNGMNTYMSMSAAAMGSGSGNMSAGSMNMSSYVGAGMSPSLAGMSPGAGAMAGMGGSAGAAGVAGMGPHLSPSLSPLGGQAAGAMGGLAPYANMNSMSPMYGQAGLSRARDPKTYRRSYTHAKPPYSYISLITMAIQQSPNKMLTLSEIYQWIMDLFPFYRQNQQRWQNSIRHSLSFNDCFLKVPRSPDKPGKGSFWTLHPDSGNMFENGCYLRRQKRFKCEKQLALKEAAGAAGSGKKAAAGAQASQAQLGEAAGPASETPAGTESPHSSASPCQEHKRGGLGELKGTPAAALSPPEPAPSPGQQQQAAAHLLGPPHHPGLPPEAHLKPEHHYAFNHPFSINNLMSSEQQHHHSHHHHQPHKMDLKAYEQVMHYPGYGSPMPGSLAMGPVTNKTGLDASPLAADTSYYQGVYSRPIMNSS
How it was run: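 Multiplexed cis-element reporter assay in transiently transfected HepG2. Twenty-four hours post-dosing, RNA was reverse-transcribed, amplified, FAM-labelled, HpaI-digested and separated by CE. Activity gain or loss relative to DMSO.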

[19] = ATG_FoxO_CIS: Attagene CIS-FACTORIAL HepG2 Assay for human Forkhead box O (FoxO) (AID 2282943); conditions: HepG2 Attagene cis-reporter, FoxO element, mRNA; actives raise or lower the signal
How it was run: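 Values reflect reporter mRNA induction or loss in HepG2 cells 24 h post-dosing, fitted bidirectionally with DMSO as negative control and baseline. Detection used RT-PCR and fluorescence capillary electrophoresis.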

[20] = ATG_GATA_CIS: Attagene CIS-FACTORIAL HepG2 Assay for human GATA Binding Protein (AID 2282944); conditions: HepG2 GATA cis-element reporter, Attagene multiplex mRNA; actives raise or lower the signal
How it was run: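 Reporter transcripts from a GATA cis-regulated unit, among multiplexed reporters in transfected HepG2 cells, were measured by RT-PCR with capillary electrophoresis after 24 h dosing. Induction or loss scored relative to DMSO.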

Measured: AC50

CC(=O)OCCOCCOCCOC(C)=O
inactive: all assays above

Cc1ccc(C)c(C)c1
inactive: all assays above

COc1ccc2c(c1)c(CC(=O)O)c(C)n2C(=O)c1ccc(Cl)cc1
inactive: all assays above

C[C@]12C=CC(=O)C=C1CC[C@@H]1[C@@H]2C(=O)C[C@@]2(C)[C@H]1CC[C@]2(O)C(=O)CO
active: [16] 6.76 µM
inactive: all other assays above

— PubChem BioAssay (EPA / NIEHS)
